# From PubChem BioAssay (NCI)
# Values joined by “and” are separate entries in the source; they are usually repeats but may differ in a detail not shown here. Equal entries are not always repeated. Compounds without any hit were thinned out: in the full panel of roughly 83,000, 20% have a hit.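 Negative percent growth values reflect cell death: -40 means 40% of the cells present at the start died, and -100 means all died.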 Unmarked numbers belong to inactive results. Active and inactive are the calls of the source. Rule for the calls: active = growth percent below 10; inactive = the rest.
# Tested on: MDA-MB-468 breast
# Experiment: NCI-60 one-dose screen, 48 h (100 = growth as untreated, 0 = no growth, -100 = all killed)
# Details: 10 µM unless noted
row,Compound,growth
1,COc1cc(-c2nc(/C=C3/C(=O)Nc4ccccc43)c3ccccn23)cc(OC)c1OC,87.9%
2,Cc1ccc2oc(=O)cc(-c3sc(N4CCCCC4)nc3-c3ccccc3)c2c1,102%
3,COc1ccc(-c2csc(NC(=O)N3CCN(c4cc5c(cc4F)c(=O)c(C(=O)O)cn5C4CC4)CC3)n2)cc1,-2.96% (active)
4,O=C(CSc1nc2ccccc2c(=O)n1-c1ccccc1)N/N=C/c1ccc(Oc2ccc(Br)cc2)cc1,65.1%
5,O=C(/C=C/c1cccc(Cl)c1Cl)Nc1ncc(Cc2ccccc2Cl)s1,10.4%
6,Nc1c(C(=O)Nc2cccc3ccccc23)sc2nc3c(cc12)CCCC3,35%
7,CC(=O)Cc1cccnc1,97.1%
8,COc1ccc(OC)c(-c2nc(SCC(=O)c3ccc(C#N)cc3)[nH]c(=O)c2C#N)c1,94.3%
9,Cc1cc(Nc2nc(N3CCNCC3)nc3ccccc23)n[nH]1,76.6%
10,Nc1ncnc2[nH]ncc12,-20.3% (active)
11,Cc1nc2ccccc2n1C(=O)C[C@@H]1NC(=S)NC1=O,95.7%
12,S=C(NCc1ccccc1)N1CCC(CCCC2CCN(C(=S)NCc3ccccc3)CC2)CC1,69.1%
13,COc1cc(/C=C/C(=O)c2ccc(NC(=O)CSc3nnc(-c4cc(OC)c(OC)c(OC)c4)n3-c3ccccc3)cc2)cc(OC)c1OC,9.24% (active)
14,CCc1cccc2c3c(sc12)C(c1ccc(F)cc1)C(C#N)=C(N)O3 (stereo not drawn),31.2%
15,O=C1C=CC(=O)N1c1ccccc1N1C(=O)C=CC1=O,104%
16,CN1CCN(Cc2cc(NC(=O)c3cccc(C#Cc4cccc5[nH]nc(N)c45)c3)cc(C(F)(F)F)c2)CC1,10.8%
17,FC(F)(F)c1cc(CNc2nc(Cl)ncc2Br)cc(C(F)(F)F)c1,64.7%
18,COc1cccc(-c2nn(-c3ccccc3)cc2-c2ccnc(N3CCOCC3)c2)c1,69.2%
19,C=C(C)[C@@H]1CC[C@]2(C(=O)Nc3ccccn3)CC[C@]3(C)[C@H](CC[C@@H]4[C@@]5(C)CCCNC(C)(C)[C@@H]5CC[C@]43C)[C@@H]12,-13.8% (active)

row,Compound,growth
1,O=C(CCc1nnc2sc(Cc3ccccc3Cl)nn12)c1nc2ncccc2[nH]1,95.9%
2,CC1(C)CC2=C3C=C[C@@H]4[C@@]5(C)CC[C@H](O)C(C)(C)[C@@H]5CC[C@@]4(C)[C@]3(C)CC[C@@]2(C(=O)O)CC1=O,81.4%
3,CC/C(=C(/c1ccc(O)cc1)c1ccc(OCCN2CCCCC2)cc1)c1ccc(OC)cc1,60.7%
4,COc1ccc(OC)c(CCn2cncc2-c2c[nH]c3ccc(Cl)cc23)c1,-14.9% (active)
5,CN1CCN(CCOc2ccc(-c3cnc4c(-c5ccc(F)cc5)cnn4c3)cc2)CC1,61.3%
6,Cc1cc(CC(=O)NCCO)n(CCO)c(=O)c1,113%
7,COc1ccc(-c2nc3sc(C4CC4)nn3c2/C=C2/C(=O)Nc3ccc(OC)cc32)cc1,23.3%
8,Cc1cccc(CNc2c3ccccc3nc3ccccc23)c1,-0.391% (active)
9,O=c1[nH]c(=S)[nH]c(=O)n1Cc1cccc2ccccc12,107%
10,CC(=[N-])N1CCC[C@@H](Nc2c3ccccc3nc3ccccc23)C1.[Cl][Pt].[NH-]CCC[NH-],-10.4% (active)
11,CC[C@@H](CO)Nc1ccc2ncc(C#Cc3cncc(C(=O)Nc4ccc(CN5CCN(C)CC5)c(C(F)(F)F)c4)c3)n2n1,-68.4% (active)
12,Nc1ccccc1SC(CC(=O)c1ccccc1)c1ccc([N+](=O)[O-])cc1 (stereo not drawn),93.4% and 81.8%
13,O=C1c2ccccc2C(=O)c2c1ccc1[nH]c(CCl)nc21,-28.6% (active)
14,CCCCCCCCCCCCCCCCCC1=NCCN1CCO,102%
15,O=C1/C(=C/c2ccc(Cl)cc2)CN(Cc2cn(CCNc3ccnc4cc(Cl)ccc34)nn2)C/C1=C\c1ccc(Cl)cc1,-76.2% (active)
16,CC(C)n1nc(C#Cc2cccc(O)c2)c2c(N)ncnc21,-44.2% (active)
17,Cc1ccc2nc(Cl)cc(=O)n2c1,112%
18,CCc1ccc(-c2cn3ccnc3c(-c3ccc4ncn(Cc5ccccc5)c4c3)n2)cc1,82.8%
19,O=C(Nc1ccncc1)C(=O)c1cn(S(=O)(=O)c2cccc(Cl)c2)c2ccccc12,31.2%
